Assay outcomes from PubChem BioAssay.
CatB mix inh: human cathepsin B inhibition by mixtures. Purified cathepsin B, AMC dipeptide fluorescence, compound mixtures. AID 488. inhibition, %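 (ten-compound pools at 5 µM per compound and 50 µM total)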. 62,000 compounds, 0.06% hits; in the data active = inhibition above about 22%, passing the limit was not always enough;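 note: 0% = enzyme without compound and 100% = no enzyme blank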
CatB block: blocks human cathepsin B protease activity. purified cathepsin B, fluorogenic substrate, fluorescence. 63,000 compounds, 0.1% hits. inhibition, %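 (tested at 10 µM)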; in the data active = inhibition above about 21%;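 note: 0% = enzyme with no compound and 100% = no enzyme blank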
CatG inh: cathepsin G (human) inhibition. AID 581. purified enzyme, AMC-tetrapeptide fluorescence, pooled mixtures. P08311. inhibition, % at 5 µM (by protocol). 62,000 compounds, 0.2% hits;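 active = inhibition above 20% in each of the two mixture wells holding the compound; inactive = inhibition of 20% or less in either well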;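 note: 0% = enzyme control without mixture and 100% = blank lacking enzyme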
Target sequence (P08311 21-244 limits assumed): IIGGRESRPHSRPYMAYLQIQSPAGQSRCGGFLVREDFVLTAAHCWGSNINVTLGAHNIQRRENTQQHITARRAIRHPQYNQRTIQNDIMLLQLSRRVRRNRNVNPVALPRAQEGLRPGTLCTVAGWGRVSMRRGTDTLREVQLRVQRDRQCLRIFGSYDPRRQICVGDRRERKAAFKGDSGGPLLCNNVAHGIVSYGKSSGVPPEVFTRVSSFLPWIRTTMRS
C1s block: human complement C1s inhibition; mean inhibition % of two 10-compound mixtures (hits give high values), % at 5 µM (by protocol); P09871; 62,000 compounds, 0.16% hits; purified C1s, fluorogenic AMC substrate, pooled mixtures;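 active = inhibition above 20% in each of the two 10-compound mixture wells holding the compound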;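 note: 0% = enzyme wells lacking compound mixture and 100% = no-enzyme blank wells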
CatL inh: inhibitors of human cathepsin L; purified cathepsin L, fluorogenic substrate, fluorescence; inhibition, %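 (tested at 10 µM)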; 58,000 compounds, 0.17% hits; AID 460; in the data active = inhibition above about 45%;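 note: 0% = enzyme with no compound and 100% = no enzyme blank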
CatS block: inhibitors of human cathepsin S; recombinant cathepsin S, AMC dipeptide fluorescence, pooled mixtures; inhibition, %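 (tested at 5 µM per compound within 10-compound mixtures)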; 62,000 compounds, 0.06% hits; AID 501; in the data active = inhibition above about 32%, passing the limit was not always enough;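 note: 0% = enzyme without compound and 100% = blank without enzyme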
Target sequence (P25774 115-331 limits assumed): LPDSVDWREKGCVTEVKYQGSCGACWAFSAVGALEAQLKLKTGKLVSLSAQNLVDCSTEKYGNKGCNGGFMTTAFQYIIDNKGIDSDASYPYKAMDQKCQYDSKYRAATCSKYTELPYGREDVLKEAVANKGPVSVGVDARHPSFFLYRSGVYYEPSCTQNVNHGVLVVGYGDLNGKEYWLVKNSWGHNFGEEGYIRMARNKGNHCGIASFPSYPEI
Active calls of the source: *; / = no result shown. Most compounds without a hit are left out; they make up all but 0.54% or so of the library.

SMILES | CatB mix inh | CatB block | CatG inh | C1s block | CatL inh | CatS block
Cc1nn(Cc2ccc(Cl)c(Cl)c2)c(C)c1NC(=O)c1cc(-c2ccc3c(c2)OCO3)on1 | -3 | 0 | 40* | -25 | 13 | 3
COC(=O)Cn1nnc(-c2cccc(OC)c2)n1 | 0 | 0 | -2 | -5 | / | 19
CCCn1c(=O)c(C(=O)Nc2nnc(C)s2)c(O)c2ccccc21 | 2 | -4 | 0 | 1 | 4 | -3
CCOC(=O)CNC(=O)c1ccccc1Br | -3 | 2 | 12 | 17 | 30 | 6
CCCCC(=O)Nc1ccc(NC(=O)c2cccnc2)cn1 | 3 | 0 | 9 | 21* | 3 | 2
CCCC(=O)Nc1ccc(C(=O)n2nnc3ccccc32)cc1 | 4 | 1 | 81* | 92* | 2 | -2
COc1cc(Cn2c(-c3nonc3N)nc3ccccc32)ccc1C | 30 | 50* | -2 | 0 | 23 | 3
Cn1c(C(=O)NCCN2CCc3ccccc3C2)cc2c(=O)n(C)c3ccccc3c21 | 2 | 3 | 8 | 12 | 13 | 74*
CC1(C)O[C@@H]2C[C@H]3[C@@H]4CCC5=CC(=O)C=C[C@]5(C)[C@@]4(F)[C@@H](O)C[C@]3(C)[C@]2(C(=O)CO)O1 | 2 | 4 | -17 | -19 | 14 | -5
O=C(CSc1nc2ccccc2[nH]1)NCCN1CCCCC1 | 1 | 1 | 6 | 4 | 52* | -1
CC(C)NC(=O)C1CCN(C(=O)c2cc3sccc3n2Cc2ccc(F)cc2)CC1 | 3 | 0 | 9 | 9 | -4 | -3
COc1ccc(C)cc1NC(=O)CCN1CCCC1 | 4 | 3 | 12 | 11 | 1 | -10
CCCNC(=O)c1noc2c1CCc1ccccc1-2 | 4 | 5 | 61* | 8 | / | -2
Cc1ccc(S(=O)(=O)NCCNC(=O)CN2CCCC2)cc1 | -1 | 0 | -2 | 1 | 3 | 4
C=C(C)C1CCC(C)=C1COC(=O)Nc1ccccc1 (stereo not given) | 3 | 0 | 14 | -7 | 22 | 3
CCOc1cccc2cc(-c3nnc(-c4ccccc4)o3)c(=O)oc12 | 1 | 5 | 5 | 0 | 11 | 0
Cc1cc(NC(=O)c2noc3c2CCc2ccccc2-3)n(-c2ccccc2)n1 | 2 | -1 | 59* | 14 | / | 6
COc1ccc(OC)c(C(=O)c2ccc(C(=O)N3CCCCC3)cc2)c1 | -1 | 4 | -20 | -22 | 12 | -1
Cn1c(C(=O)NCCCN2CCOCC2)cc2c(=O)n(C)c3ccccc3c21 | 2 | -5 | -3 | -3 | 10 | 47*
O=C(NCCc1ccccc1)c1noc2c1CCc1ccccc1-2 | 1 | 4 | 101* | 26* | 21 | 12
CCOC(=O)C(C(=O)OCC)N(C#N)c1nc(SC)nc(N(C)C)n1 | / | 27* | / | / | 78* | /
O=C(O)CCCC(=O)Nc1ccccc1C(=O)O | 4 | 3 | 10 | 49* | 7 | 19
COc1ccc(-c2cc(C(=O)Nc3c(C)nn(Cc4ccccc4Cl)c3C)no2)cc1 | 1 | 4 | 52* | 10 | -1 | 3
Cc1c(NC(=O)C2Cc3ccccc3CN2C(=O)c2ccco2)c(=O)n(-c2ccccc2)n1C (stereo not given) | 4 | 4 | 14 | 21* | 0 | 8
O=C(CNC(=O)c1ccco1)OCN1C(=O)c2ccccc2C1=O | 25* | 21* | 10 | 43 | 1 | -10
SMILES | CatB mix inh | CatB block | CatG inh | C1s block | CatL inh | CatS block
CC1CCN(S(=O)(=O)c2cccc(C(=O)NCc3cccs3)c2)CC1 | 4 | -2 | 16 | 23* | -1 | -6
Cn1c(C(=O)NCCN2CCCCCC2)cc2c(=O)n(C)c3ccccc3c21 | -1 | 1 | 6 | 10 | 16 | 69*
O=C(Cc1ccc(-c2ccccc2)cc1)NCCN1CCOCC1 | 4 | 1 | 10 | 24* | -18 | 0
O=C(O)COCc1nc2ccccc2[nH]1 | 5 | 7 | 14 | 22* | 8 | -3
Cc1cc(NC(=O)Nc2cc(C)nn2-c2ccccc2)n(-c2ccccc2)n1 | 8 | 3 | 12 | 14 | -3 | 5
CCOC(=O)N1CCC(NC(=O)c2cccc3c2C(=O)N(c2ccc(OC)cc2)C3)CC1 | 3 | 2 | 10 | -28 | 3 | 13
Cc1c(NC(=O)C2CCCN2S(=O)(=O)c2ccccc2)c(=O)n(-c2ccccc2)n1C (stereo not given) | -1 | 6 | 6 | 10 | / | -7
